Measured values from PubChem BioAssay AID1159580 (chemical genetic matrix, 2015).
Hit rate of the full screen: of about 5,500 compounds, about 2,000 (36%) were called active. Another 18% or so got no clear call; they are omitted. Rule as the data show it: active = normalized growth mostly below about 0.91 (no sharp cut-off); inconclusive = no clear call, values can overlap the other calls; inactive = mostly above about 0.92. The list shows a part of the results.

Test: chemical genetic growth profiling, strain panel (AID 1159580);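 also: tested at 20 µM; growth read once vehicle control cultures reached saturation at 30 °C; 1 = growth at the plate median or of vehicle wells; lower values mean less growth of the strain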
Conditions: S. cerevisiae deletion strains, growth OD

Measured: normalized growth

C=CCN1CCC23c4c5ccc(O)c4O[C@H]2C(=O)CC[C@@]3(O)C1C5 (some centres undefined)
inactive: locus YAL013W, strain DEP1, active compounds read low 1.01 | locus YAL040C, strain CLN3, active compounds read low 1 | locus YCL061C, strain MRC1 (second series), active compounds read low 1 | locus YDR363W, strain ESC2, active compounds read low 1.01 | locus YER002W, strain NOP16, active compounds read low 0.994 | locus YMR263W, strain SAP30, active compounds read low 0.998 | locus YMR307W, strain GAS1, active compounds read low 0.998 | locus YNL175C, strain NOP13, active compounds read low 0.997 | locus YNL197C, strain WHI3, active compounds read low 1.01 | locus YNL224C, strain SQS1, active compounds read low 1.01 | locus YNL322C, strain KRE1, active compounds read low 1.01 | locus YOR083W, strain WHI5 (second series), active compounds read low 1 | locus YPL055C, strain LGE1, active compounds read low 1.02 | locus YPL241C, strain CIN2, active compounds read low 1
